NLRP3 yeast inh = NALP3 inhibition in yeast | inhibition, % at 10 µM | actives 0.39% (n = 330,000) | Yeast reconstituted NLRP3/ASC/caspase-1, beta-gal luminescence, 24 h;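 active means inhibition of 50% or more; inactive means inhibition below 50%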
SKKanGAS inh = inhibitors of SKKanGAS S. pyogenes growth in kanamycin (SK-promoter or general growth effect) | actives 1.3% (n = 300,000) | AID 1662 | BacTiter-Glo, 6 h | inhibition, % at 7.5 µM;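 active means mean replicate score, as percent of positive control median, at least 50; inconclusive means mean below 50 but one replicate at or above 50; inactive means mean and every replicate below 50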;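 further: strain carries kanamycin resistance gene driven by streptokinase promoter and grows in 40 µg/ml kanamycin; loss of luminescence reflects streptokinase promoter inhibition or plain growth inhibition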
PfHsp90 yeast 2 = inhibits growth of yeast expressing Plasmodium falciparum Hsp90 | actives 0.32% (n = 310,000) | inhibition, % at 9.4 µM | S. cerevisiae expressing PfHsp90, BacTiter-Glo ATP, 48 h; yeast lacking PDR1 and PDR3 efflux regulators | AID 504621;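 active means every replicate shows inhibition above about 80%, whatever the replicate mean, limit read from the data; inconclusive means mean inhibition reaches the set limit but some replicate falls short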
tim23-1 inh = tim23-1 yeast growth inhibition | actives 1.3% (n = 330,000) | S. cerevisiae tim23-1 growth, BacTiter-Glo luminescence, 24 h | inhibition, % at 20 µM;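 active means growth inhibition of the mutant yeast at or above 50%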;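 further: temperature-sensitive mutant grown at 25 °C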
tim10-1 inh = growth inhibitors of tim10-1 mutant yeast; S. cerevisiae tim10-1 ts strain growth, BacTiter-Glo, 24 h; inhibition, % at 20 µM; actives 2.2% (n = 330,000); AID 463190;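 active means inhibition of at least 40%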;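 further: mutant grown at 25 °C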
TIM10 inh = inhibits growth of TIM10 yeast strain; S. cerevisiae TIM10 strain growth, BacTiter-Glo luminescence, 24 h; inhibition, % at 10 µM; actives 1.4% (n = 330,000); AID 463195;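 active means inhibition of 40% or more at the single tested concentration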;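 further: wild-type TIM10 isogenic control strain grown at permissive 25 °C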
tim10-1 confirm = confirmation of tim10-1 mutant yeast growth inhibitors; actives 56% (n = 7,400); S. cerevisiae tim10-1 ts strain growth, BacTiter-Glo, 24 h; inhibition, % at 20 µM; AID 463213; shares compounds with tim10-1 inh;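 active means inhibition of yeast growth at or above a set limit in either of two repeat tests at 20 µM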;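 further: tim10-1 mutant grown at permissive 25 °C to find synthetic lethal compounds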
tim10 confirm = confirmation of TIM10 yeast growth inhibitors. shares compounds with TIM10 inh. AID 463215. S. cerevisiae tim10 strain growth, BacTiter-Glo luminescence, 24 h. actives 63% (n = 4,600). inhibition, % at 10 µM;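 active means inhibition of yeast growth at or above a set limit in either of two replicates at 10 µM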; further: this counterscreen used the strain with wild-type TIM10
Large screens that a line does not name were inactive (follow-up assays come after a bar, where shown). Only some compounds are listed: those with a hit (about 4.5% of all), similar ones and a draw of the others.

C/C(=N\NC(=S)Nc1c(C)cccc1C)c1ccc(OC(F)F)cc1	tim10-1 inh 43 | tim10-1 confirm 41
COc1ccc(OC)c(C2C=C(C34CC5CC(CC(C5)C3)C4)NC(=S)N2)c1 (centres undefined)	SKKanGAS inh 52.3, tim10-1 inh 46.7, TIM10 inh 40.6 | tim10-1 confirm inactive | tim10 confirm inactive
CC(=O)Nc1ccc(S(=O)(=O)N2CCSC2c2ccc(C)cc2)cc1 (centres undefined)	tim10-1 inh 41, TIM10 inh 42 | tim10-1 confirm inactive | tim10 confirm 34
O=C(Cn1cnc2ccccc2c1=O)c1ccc2ccccc2c1	none
O=S(=O)(NCCC1=CCCCC1)c1c(Cl)cccc1Cl	none
CC1CN(C(=O)COC(=O)c2cc(=O)c3ccccc3o2)CC(C)O1 (centres undefined)	none
C[N+](C)(CCOc1ccccc1)Cc1ccccc1	none (no result: NLRP3 yeast inh, SKKanGAS inh, tim23-1 inh, tim10-1 inh, TIM10 inh)
CCCc1nc([N+](=O)[O-])c(S(=O)(=O)c2ccccc2)n1CC(C)C	tim10-1 inh 50 | tim10-1 confirm inactive
CN1CCc2c(C#N)c(N3CCCCC3)nc(NCc3ccccc3)c2C1	tim10-1 inh 48, TIM10 inh 43 (no result: PfHsp90 yeast 2) | tim10-1 confirm 32 | tim10 confirm inactive
CCCN1C(=O)S/C(=C\c2ccc(N3CCOCC3)o2)C1=O	tim10-1 inh 45 | tim10-1 confirm 48
Cc1cccc(NC(=S)N/N=C2/CCCCc3ccccc32)c1	tim10-1 inh 51.0, TIM10 inh 47.1 | tim10-1 confirm 37.4 | tim10 confirm inactive
O=C1NN=C(c2ccccc2)CC1c1ccc(Cl)cc1Cl (centres undefined)	tim10-1 inh 50, TIM10 inh 42 | tim10-1 confirm 38 | tim10 confirm 57
O=C1CCC(c2ccccc2)N1c1ccccc1 (centres undefined)	none (no result: NLRP3 yeast inh, SKKanGAS inh, tim23-1 inh, tim10-1 inh, TIM10 inh)
Cc1ccc(O)c(-c2cc3ccccc3[nH]2)c1	tim10-1 inh 53, TIM10 inh 46 | tim10-1 confirm 40 | tim10 confirm 47
CC1(C)CC2CC(C)(CN2S(=O)(=O)c2cccc(C(=O)OCC(N)=O)c2)C1 (centres undefined)	none
O=C(Nc1ccc(Cl)cc1)c1ccc2ncsc2c1	none
CCOC(=O)C1CCN(C(=O)c2ccc(OCC(=O)Nc3cccc(C(F)(F)F)c3)c(OC)c2)CC1	tim10-1 inh 55, TIM10 inh 59 | tim10-1 confirm 66 | tim10 confirm 63
COc1ccccc1C/C(N)=N/OC(=O)COc1cccc(C)c1	tim10-1 inh 43, TIM10 inh 51 | tim10-1 confirm inactive | tim10 confirm inactive
CC(C)(C)C1=CC(=Nc2ccccc2N)C=C(C(C)(C)C)C1=O	none
CC/C(=N\NC(=S)Nc1cccc(C)c1)c1ccccc1	SKKanGAS inh 61.6, tim10-1 inh 59.9, TIM10 inh 47.6 | tim10-1 confirm 38.7 | tim10 confirm 53.5
COc1ccc(C(=O)CN(C(=O)c2ccc(Cl)cc2)N2C(=O)C3CCCCC3C2=O)cc1 (centres undefined)	tim10-1 inh 47 (no result: PfHsp90 yeast 2) | tim10-1 confirm inactive
Cc1ccc(NC(NC(=O)c2cccs2)C(Cl)(Cl)Cl)cc1C (centres undefined)	tim10-1 inh 54, TIM10 inh 58 | tim10-1 confirm 44 | tim10 confirm inactive
CC(OC(=O)c1cc(S(=O)(=O)N2CCOCC2)ccc1Br)C(=O)N1CCOCC1 (centres undefined)	none (no result: SKKanGAS inh)
O=C(/C=C/c1ccc(Cl)cc1Cl)c1ccc[nH]1	tim10-1 inh 47, TIM10 inh 54 | tim10-1 confirm 39 | tim10 confirm 40
COc1ccc(CCn2c(N)c(C(=O)NCc3ccco3)c3nc4ccccc4nc32)cc1	none
Cc1ccc(C)c(NC(=O)C(OC(=O)c2ccc(NC(=O)CC#N)cc2)c2ccccc2)c1 (centres undefined)	none
CCc1ccc(S(=O)(=O)/N=C2\C=C(Nc3ccc(O)cc3)C(=O)c3ccccc32)cc1	SKKanGAS inh 109.5, tim10-1 inh 64.2, TIM10 inh 61.2 | tim10-1 confirm 69.7 | tim10 confirm 92.7
CN(C)S(=O)(=O)c1cccc(C(=O)Nc2cc(Cl)cc(Cl)c2)c1	tim10-1 inh 50.7, TIM10 inh 41.5 | tim10-1 confirm inactive | tim10 confirm inactive
COc1cc(/C=N/N(C)c2ccccc2)cc(Cl)c1O	tim10-1 inh 47.7, TIM10 inh 40.4 | tim10-1 confirm inactive | tim10 confirm inactive
CC(C)c1ccc(CN(C(=O)c2ccco2)C2CCS(=O)(=O)C2)cc1 (centres undefined)	none
O=C(NCCc1ccc(F)cc1)c1ccc(S(=O)(=O)N2CCCC2)cc1	none (no result: SKKanGAS inh)
Oc1ccc(/C=N/NC(=S)NC2CC3CCC2C3)cc1 (centres undefined)	tim10-1 inh 42, TIM10 inh 58 | tim10-1 confirm inactive | tim10 confirm inactive
CSc1ccc(S(=O)(=O)NCc2ccc(C)cc2)cc1	tim10-1 inh 44 | tim10-1 confirm 37
CCCCOc1ccc(CONS(=O)(=O)c2ccc(NC(C)=O)cc2)cc1Cl	tim10-1 inh 55, TIM10 inh 62 | tim10-1 confirm 47 | tim10 confirm 48
O=C(NCc1ccco1)c1ccc([N+](=O)[O-])o1	tim10-1 inh 42 (no result: PfHsp90 yeast 2) | tim10-1 confirm inactive
Cn1c(-c2ccc3c(c2)OCO3)cc(=O)c2ccccc21	none
Cc1ccc(OCC(=O)NNC(=O)C(C)Sc2ncnc3sc(C)c(C)c23)cc1 (centres undefined)	tim10-1 inh 42, TIM10 inh 55 | tim10-1 confirm 42 | tim10 confirm inactive
COc1ccc(OC)c(N=c2ssnc2Cl)c1	tim10-1 inh 46.9 (no result: PfHsp90 yeast 2) | tim10-1 confirm 31.7
CC(OC(=O)C1CCC1)C(=O)Nc1cc(Cl)cc(Cl)c1 (centres undefined)	none (no result: PfHsp90 yeast 2)
O=C(NC12CC3CC(CC(C3)C1)C2)c1ccccc1O	tim10-1 inh 50, TIM10 inh 49 | tim10-1 confirm 51 | tim10 confirm 48
CC(C)(C)SCCNC(=O)c1ccc(CN2CCc3ccccc3C2)cc1	none
CC(=O)N1CCOc2ccc(S(=O)(=O)N3CCN(c4cc(C)ccc4C)CC3)cc21	tim10-1 inh 43 | tim10-1 confirm 34
COc1ccc2c(C)nc(Nc3nc(C)c(C)c(=O)[nH]3)nc2c1	tim10-1 inh 71, TIM10 inh 66 | tim10-1 confirm 61 | tim10 confirm 50
CCC(=O)c1ccc(OCC(=O)OCC(=O)NCCCc2ccccc2)cc1	none
CC(C)CN(C(=O)CCNC(=O)c1ccc(Cl)cc1)c1c(N)n(CC(C)C)c(=O)[nH]c1=O	none (no result: SKKanGAS inh)
Cc1ccccc1NC(=O)c1ccccc1NC(=O)c1cccs1	none
CS(=O)(=O)N(Cc1nc(-c2ccc(F)cc2)no1)c1ccccc1Cl	none (no result: SKKanGAS inh)
Oc1ccc(-c2nccc(-c3ccc(Cl)cc3)n2)cc1	tim10-1 inh 42 | tim10-1 confirm 43
Cc1cc(SCC(=O)OCC(=O)N(C)c2ccccc2)nc2ccccc12	none
Cc1ccc(NC(=O)COC(=O)CCc2c(C)nc3ncnn3c2C)cc1	none (no result: SKKanGAS inh)
Cc1cc(C)cc(-n2ccn(CC(=O)NCCc3ccccc3)c(=O)c2=O)c1	none

Screening data from PubChem BioAssay.
